Among the data in PMC10726135, “HNF4α isoforms regulate the circadian balance between carbohydrate and lipid metabolism in the liver” are binding signal values, retold here.

In all, about 18,000 sequences were measured (“log2 normalized intensity”: median about 0.36, highest 2% from about 7.3 on). The full list was thinned out, with the highest values kept by preference.

For this assay, the target named is T1, HNF4alpha8 (COS-7 nuclear extract) (Homo sapiens, UniProt P41235-5 1-452).
T1 sequence: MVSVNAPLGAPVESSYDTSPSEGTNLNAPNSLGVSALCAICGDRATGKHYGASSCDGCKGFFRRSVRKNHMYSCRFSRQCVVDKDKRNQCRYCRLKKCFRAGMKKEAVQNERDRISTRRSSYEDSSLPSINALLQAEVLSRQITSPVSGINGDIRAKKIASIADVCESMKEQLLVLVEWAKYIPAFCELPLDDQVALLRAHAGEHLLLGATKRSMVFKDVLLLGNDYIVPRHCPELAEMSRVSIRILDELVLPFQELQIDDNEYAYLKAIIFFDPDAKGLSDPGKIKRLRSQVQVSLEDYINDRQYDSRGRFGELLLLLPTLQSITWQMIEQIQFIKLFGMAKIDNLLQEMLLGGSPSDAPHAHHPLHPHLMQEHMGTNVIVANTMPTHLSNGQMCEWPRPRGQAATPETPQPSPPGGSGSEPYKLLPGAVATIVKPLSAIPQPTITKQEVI
The experiment in a line: protein-binding microarray; COS-7 nuclear extract on double-stranded Agilent 4x180k PBM; binding buffer, salt, pH and temperature not given in the material; high values mean tight binding. Particulars: chain copies: 2; label: 3' end of strand 1 on the slide; dsDNA, one strand shown. The procedure, abridged:
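A human HNF4α isoform was expressed in COS-7 cells by transient CaPO4 transfection, and nuclear extracts were prepared. These were applied to a custom Agilent SurePrint G3 4x180k array carrying ~44,000 test sequences in quadruplicate as double-stranded ~60-nt oligonucleotides, and an Agilent G2565CA scanner imaged bound HNF4α at 2-µm resolution. The background-corrected, normalized gProcessedSignal from Agilent software was used as the binding signal.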
With “CAGCATCTTCACCGTAAAGCCACCCCTTTCGCCTAGGGAGATTAGAGTATCGGTCGA”, the binding signal is 2.59 log2 normalized intensity.
Next, “AACCCGCCCCCTCCCCCTGCCGGCGGCGCAGCCTAGGGAGATTAGAGTATCGGTCGA”: 6.05 log2 normalized intensity.
Consider “CTTTGTAGCACTTTGGACCTCCACTTTGGAGCCTAGGGAGATTAGAGTATCGGTCGA”, for which the binding signal was determined as 3.36 log2 normalized intensity.
For “GGCATTCTGACCTTTGTCTCCAGGCAAACTGCCTAGGGAGATTAGAGTATCGGTCGA”, the binding signal amounted to 5.6 log2 normalized intensity.
Consider “TGGTGCTATGTCCCTGACTGTGTGGCTTGCGCCTAGGGAGATTAGAGTATCGGTCGA”, for which the binding signal turned out to be 0.908 log2 normalized intensity.
For “TACAGAATTCTCATGGAGGACTTTGGCCTTGCCTAGGGAGATTAGAGTATCGGTCGA”, the binding signal was 7.81 log2 normalized intensity.
With “GGCCGTGAAGCCGTCCTGTCCTGGACTTTCGCCTAGGGAGATTAGAGTATCGGTCGA” the figure was 4.47 log2 normalized intensity; with “TGTCCTGTGATTAAGGTCAATGGGAAACTAGCCTAGGGAGATTAGAGTATCGGTCGA”, 1.05 log2 normalized intensity.
Consider “TTTAAAAACTTATCTTGTGACCTTTGACTCGCCTAGGGAGATTAGAGTATCGGTCGA”, for which the binding signal was 8.96 log2 normalized intensity.
For “AGTTTGGTTTAAAGTTCAAGTCATAACTGGGCCTAGGGAGATTAGAGTATCGGTCGA”, the binding signal was 2.53 log2 normalized intensity.
“ATGCTTCAAATATTTGGATAATGTGCCCTTGCCTAGGGAGATTAGAGTATCGGTCGA”: the binding signal was 3.92 log2 normalized intensity.
As for “GTGTTGACCTCTGGACCTCATCTTCCTCCCGCCTAGGGAGATTAGAGTATCGGTCGA”, the binding signal amounted to 5.2 log2 normalized intensity.
With “TCTCGCTGCTTCGGCCTTTGACCTCGTGATGCCTAGGGAGATTAGAGTATCGGTCGA”, the binding signal was determined as 7.09 log2 normalized intensity.
Regarding “ATTGCCGACCTCATGAGTAGAGAGCAATCAGCCTAGGGAGATTAGAGTATCGGTCGA”, the binding signal is -0.943 log2 normalized intensity.
Regarding “CCTAAAATTGACCTTTGATCACTCATGGGCGCCTAGGGAGATTAGAGTATCGGTCGA”, the binding signal was found to be 8.68 log2 normalized intensity.
With “ACTTTGGACCTTTGTGTGTGTGTGTGTGTGGCCTAGGGAGATTAGAGTATCGGTCGA” the figure was 3.49 log2 normalized intensity.
As for “CAATAAGGACTTTGGACCGTCTTGTGGATCGCCTAGGGAGATTAGAGTATCGGTCGA”, the binding signal turned out to be 6.72 log2 normalized intensity.
Regarding “GATTTTCAGGTTCCCCAGTGAGGATGTGTGGCCTAGGGAGATTAGAGTATCGGTCGA”, the binding signal is 1.53 log2 normalized intensity.
“TAGACTTTGGACCTGGCCTGCGGGGTCAGGGCCTAGGGAGATTAGAGTATCGGTCGA”: the binding signal came out at 6.35 log2 normalized intensity.
With “AACCTCCTTTGAGATAGCTATGATTATCCTGCCTAGGGAGATTAGAGTATCGGTCGA” the figure was -0.867 log2 normalized intensity; with “AGTTGGAAAATATTTCTCTGAACTTTGACCGCCTAGGGAGATTAGAGTATCGGTCGA”, 8.68 log2 normalized intensity; with “CTGGAAATGTTTGTAGGGACTTTGACCCCTGCCTAGGGAGATTAGAGTATCGGTCGA”, 10.4 log2 normalized intensity.
For the sequence “CATGTTTACTTTTGCAAGGTTTGTTCTTATGCCTAGGGAGATTAGAGTATCGGTCGA”, the binding signal amounted to 1.87 log2 normalized intensity.
With “GTGACTCTAGGAACCTTTCTCCATACCTCTGCCTAGGGAGATTAGAGTATCGGTCGA” the figure was -0.874 log2 normalized intensity.
Next, “TGGCATCCCTGTGGTATTTGCTCTGTCATCGCCTAGGGAGATTAGAGTATCGGTCGA”: 1.39 log2 normalized intensity; “AACTTTGTTTGAGTTCCAAAGTCCATGTTCGCCTAGGGAGATTAGAGTATCGGTCGA”: 7.61 log2 normalized intensity.
“CAATGACCTTTGACCCTTCTCTGGGAGAAAGCCTAGGGAGATTAGAGTATCGGTCGA”: the binding signal turned out to be 8.44 log2 normalized intensity.
Regarding “AGCAAACCTGTCTCTCTGCATTCCTCCTGGGCCTAGGGAGATTAGAGTATCGGTCGA”, the binding signal was 0.684 log2 normalized intensity.
Turning to “GGGAAGCTGTGTGAAGTGACTTGCCCTGTTGCCTAGGGAGATTAGAGTATCGGTCGA”, the binding signal turned out to be 2.3 log2 normalized intensity.
Turning to “AGGTGTAACCTGCTCTCTCATGCCCTTTGCGCCTAGGGAGATTAGAGTATCGGTCGA”, the binding signal stood at 4.81 log2 normalized intensity.
With “TTAACACAAGTTATTACCGTGATGTTCGTTGCCTAGGGAGATTAGAGTATCGGTCGA” the figure was 1.14 log2 normalized intensity; with “CTCTTTAGGCTGGACTCTGACCCATTCCTTGCCTAGGGAGATTAGAGTATCGGTCGA”, 5.82 log2 normalized intensity; with “ATGAAGCAAGAGTCCAAATTCCTAGCCCTCGCCTAGGGAGATTAGAGTATCGGTCGA”, 2.14 log2 normalized intensity.
As to “CTGGGATGAGATACCCATTCACATGACCTTGCCTAGGGAGATTAGAGTATCGGTCGA”, the binding signal was 3.92 log2 normalized intensity.
Turning to “CTATCTCAGATAGCTTTAGCCGGACTTTGTGCCTAGGGAGATTAGAGTATCGGTCGA”, the binding signal came to 5.85 log2 normalized intensity.
Next, “TATTTGCTCACCAGTGACCAATAATGTAATGCCTAGGGAGATTAGAGTATCGGTCGA”: 0.199 log2 normalized intensity; “TGGCTAAGACAGGGGCTATTTCTGACCTTTGCCTAGGGAGATTAGAGTATCGGTCGA”: 7.32 log2 normalized intensity; “CACTTCCCGAGTGAGGCAATGCCTCGCCCTGCCTAGGGAGATTAGAGTATCGGTCGA”: -0.664 log2 normalized intensity.
As to “TTCTCTCTTGGACTCTTGGACTCCCTGAAGGCCTAGGGAGATTAGAGTATCGGTCGA”, the binding signal was 5.73 log2 normalized intensity.
As to “GAGAGAAAAAATCAGAGAGCAAAGGTGATCGCCTAGGGAGATTAGAGTATCGGTCGA”, the binding signal was 2.63 log2 normalized intensity.
Consider “AAGGGCTGAGGTTAAAGTCCACATTCTTTAGCCTAGGGAGATTAGAGTATCGGTCGA”, for which the binding signal is 6.82 log2 normalized intensity.
Next, “CCACTTTGAATCAGGAGAGCATCTGAGTGTGCCTAGGGAGATTAGAGTATCGGTCGA”: 0.742 log2 normalized intensity; “AGGTGAATGTACAAAGGTCAACGGCACAAGGCCTAGGGAGATTAGAGTATCGGTCGA”: 5.02 log2 normalized intensity.
On to “GCAGAGCAGTTTAGAGAAAGGGTCAAAGGTGCCTAGGGAGATTAGAGTATCGGTCGA”, for which the binding signal was determined as 6.23 log2 normalized intensity.
